Data on 16 sequences can be found in PMC11006913.

Holding throughout (experiment): PBM; 200 nM protein, PBS
Conditions in all cases: dsDNA, one strand shown

In assay [1] the target is T1, VENTX (Homo sapiens, UniProt O95231 78-163, R121Q).
T1 sequence: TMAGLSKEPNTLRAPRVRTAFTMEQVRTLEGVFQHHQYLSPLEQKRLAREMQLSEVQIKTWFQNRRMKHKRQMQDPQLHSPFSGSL

Assay [2] deals with T2, VENTX (Homo sapiens, UniProt O95231 78-163).
T2 sequence: T1 sequence with Q44R

In assay [3] the target is T3, VENTX (Homo sapiens, UniProt O95231 78-163, Y115F).
T3 sequence: T1 sequence with Y38F, Q44R

Assay [4] addresses HOXC10 (Homo sapiens, UniProt Q9NYD6 254-340).
Assay [5] addresses HOXB6 (Homo sapiens, UniProt P17509 132-218, K202E).
For assay [6], the target named is HOXA2 (Homo sapiens, UniProt O43364 129-215, R185T).
Chain of HOXA2 (Homo sapiens, UniProt O43364 129-215, R185T) (O43364 129-215 R185T): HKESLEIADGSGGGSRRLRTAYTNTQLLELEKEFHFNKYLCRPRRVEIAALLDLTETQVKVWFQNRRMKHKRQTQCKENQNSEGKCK
Assay [7] addresses PITX2 (Homo sapiens, UniProt Q99697 72-157).
For assay [8], the target named is HOXA2 (Homo sapiens, UniProt O43364 129-215, R185K).
Chain of HOXA2 (Homo sapiens, UniProt O43364 129-215, R185K) (O43364 129-215 R185K): as the sequence (O43364 129-215 R185T) above, with T57K counted along it
Assay [9] addresses HOXC10 (Homo sapiens, UniProt Q9NYD6 254-340, K271E).
Assay [10] deals with HOXA2 (Homo sapiens, UniProt O43364 129-215, Y150S).
Chain of HOXA2 (Homo sapiens, UniProt O43364 129-215, Y150S) (O43364 129-215 Y150S): as the sequence (O43364 129-215 R185T) above, with Y22S, T57R counted along it
Assay [11] deals with HOXA2 (Homo sapiens, UniProt O43364 129-215).
Chain of HOXA2 (Homo sapiens, UniProt O43364 129-215) (O43364 129-215): as the sequence (O43364 129-215 R185T) above, with T57R counted along it
Assay [12] concerns the target HOXB6 (Homo sapiens, UniProt P17509 132-218).
Assay [13] addresses HOXA7 (Homo sapiens, UniProt P31268 116-202).
Assay [14] addresses MSX2 (Homo sapiens, UniProt P35548 130-214, R199I).
Assay [15] deals with MSX2 (Homo sapiens, UniProt P35548 130-214).
Chain of MSX2 (Homo sapiens, UniProt P35548 130-214) (P35548 130-214): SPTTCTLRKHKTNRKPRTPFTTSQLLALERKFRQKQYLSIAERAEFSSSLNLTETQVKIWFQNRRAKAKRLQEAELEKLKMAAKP
Assay [16] addresses MSX2 (Homo sapiens, UniProt P35548 130-214, F161Y).
The target of assay [17] is HOXA7 (Homo sapiens, UniProt P31268 116-202, W177C).
Chain of HOXA7 (Homo sapiens, UniProt P31268 116-202, W177C) (P31268 116-202 W177C): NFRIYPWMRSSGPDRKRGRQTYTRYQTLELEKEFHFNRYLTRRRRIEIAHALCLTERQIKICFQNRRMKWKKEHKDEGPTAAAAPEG
Assay [18] has as its target ALX4 (Homo sapiens, UniProt Q9H161 200-286).
The target in assay [19] is T4, PAX4 (Homo sapiens, UniProt O43316 9-242, R200K).
T4 sequence: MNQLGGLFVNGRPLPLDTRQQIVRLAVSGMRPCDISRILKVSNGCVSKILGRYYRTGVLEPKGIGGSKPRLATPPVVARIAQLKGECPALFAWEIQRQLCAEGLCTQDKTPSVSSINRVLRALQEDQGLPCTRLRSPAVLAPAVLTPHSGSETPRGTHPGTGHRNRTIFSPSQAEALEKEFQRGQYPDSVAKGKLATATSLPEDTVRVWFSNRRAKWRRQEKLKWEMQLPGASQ

The target in assay [20] is T5, PAX4 (Homo sapiens, UniProt O43316 9-242).
T5 sequence: T4 sequence with K192R

Assay [21] has as its target ALX4 (Homo sapiens, UniProt Q9H161 200-286, Q225E).
In assay [22] the target is T6, PAX4 (Homo sapiens, UniProt O43316 9-242, R200Q).
T6 sequence: T4 sequence with K192Q

The target of assay [23] is T7, PAX4 (Homo sapiens, UniProt O43316 9-242, F177V).
T7 sequence: T4 sequence with F169V, K192R

Assay [24] has as its target T8, PAX4 (Homo sapiens, UniProt O43316 9-242, F177Y).
T8 sequence: T4 sequence with F169Y, K192R

In assay [25] the target is T9, PAX4 (Homo sapiens, UniProt O43316 9-242, R227W).
T9 sequence: T4 sequence with K192R, R219W

Assay [26] deals with PRRX1 (Homo sapiens, UniProt P54821 80-166, F113S).
Chain of PRRX1 (Homo sapiens, UniProt P54821 80-166, F113S) (P54821 80-166 F113S): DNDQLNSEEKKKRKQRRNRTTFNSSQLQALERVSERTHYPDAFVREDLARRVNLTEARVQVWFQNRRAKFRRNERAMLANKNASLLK
In assay [27] the target is PRRX1 (Homo sapiens, UniProt P54821 80-166).
Chain of PRRX1 (Homo sapiens, UniProt P54821 80-166) (P54821 80-166): as the sequence (P54821 80-166 F113S) above, with S34F counted along it
For assay [28], the target named is VAX1 (Homo sapiens, UniProt Q5SQQ9 86-172).
Chain of VAX1 (Homo sapiens, UniProt Q5SQQ9 86-172) (Q5SQQ9 86-172): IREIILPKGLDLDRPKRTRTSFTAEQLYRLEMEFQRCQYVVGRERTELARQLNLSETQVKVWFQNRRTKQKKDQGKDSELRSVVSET
Assay [29] deals with VAX1 (Homo sapiens, UniProt Q5SQQ9 86-172, T142I).
Chain of VAX1 (Homo sapiens, UniProt Q5SQQ9 86-172, T142I) (Q5SQQ9 86-172 T142I): as the sequence (Q5SQQ9 86-172) above, with T57I counted along it
In assay [30] the target is VAX1 (Homo sapiens, UniProt Q5SQQ9 86-172, K157R).
Chain of VAX1 (Homo sapiens, UniProt Q5SQQ9 86-172, K157R) (Q5SQQ9 86-172 K157R): as the sequence (Q5SQQ9 86-172) above, with K72R counted along it

Residue numbers refer to the chain shown, from its start.

Chain of MSX2 (Homo sapiens, UniProt P35548 130-214, R199I) (P35548 130-214 R199I): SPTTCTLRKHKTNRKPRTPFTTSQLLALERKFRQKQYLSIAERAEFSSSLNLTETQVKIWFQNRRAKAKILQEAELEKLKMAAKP
Chain of HOXC10 (Homo sapiens, UniProt Q9NYD6 254-340, K271E) (Q9NYD6 254-340 K271E): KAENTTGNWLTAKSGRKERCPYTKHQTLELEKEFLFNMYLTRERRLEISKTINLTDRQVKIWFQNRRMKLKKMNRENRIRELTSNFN
Chain of HOXC10 (Homo sapiens, UniProt Q9NYD6 254-340) (Q9NYD6 254-340): as the sequence (Q9NYD6 254-340 K271E) above, with E18K counted along it
Chain of HOXA7 (Homo sapiens, UniProt P31268 116-202) (P31268 116-202): as the sequence (P31268 116-202 W177C) above, with C62W counted along it
Chain of MSX2 (Homo sapiens, UniProt P35548 130-214, F161Y) (P35548 130-214 F161Y): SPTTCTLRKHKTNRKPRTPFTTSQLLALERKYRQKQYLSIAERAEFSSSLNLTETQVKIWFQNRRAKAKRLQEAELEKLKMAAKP
Chain of HOXB6 (Homo sapiens, UniProt P17509 132-218, K202E) (P17509 132-218 K202E): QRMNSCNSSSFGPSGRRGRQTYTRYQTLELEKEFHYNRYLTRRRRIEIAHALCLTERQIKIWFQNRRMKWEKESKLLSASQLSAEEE
Chain of HOXB6 (Homo sapiens, UniProt P17509 132-218) (P17509 132-218): as the sequence (P17509 132-218 K202E) above, with E71K counted along it
Chain of ALX4 (Homo sapiens, UniProt Q9H161 200-286, Q225E) (Q9H161 200-286 Q225E): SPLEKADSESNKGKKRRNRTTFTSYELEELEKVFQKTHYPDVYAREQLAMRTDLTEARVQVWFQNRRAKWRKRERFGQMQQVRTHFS
Chain of ALX4 (Homo sapiens, UniProt Q9H161 200-286) (Q9H161 200-286): as the sequence (Q9H161 200-286 Q225E) above, with E26Q counted along it

CATGGCGG: the binding signal in assay [1] is 7.95 upbm affinity estimate (log intensity, higher = more binding, comparable within an allelic series); in assay [2], 7.8 upbm affinity estimate (log intensity, higher = more binding, comparable within an allelic series); in [3], 7.87 upbm affinity estimate (log intensity, higher = more binding, comparable within an allelic series).
As to AGGGGGCG, the binding signal was 8.25 upbm affinity estimate (log intensity, higher = more binding, comparable within an allelic series) in assay [1]; 8.25 upbm affinity estimate (log intensity, higher = more binding, comparable within an allelic series) in assay [2]; 10 upbm affinity estimate (log intensity, higher = more binding, comparable within an allelic series) in assay [4]; 8.23 upbm affinity estimate (log intensity, higher = more binding, comparable within an allelic series) in assay [3]; 9 upbm affinity estimate (log intensity, higher = more binding, comparable within an allelic series) in assay [5]; 7.3 upbm affinity estimate (log intensity, higher = more binding, comparable within an allelic series) in assay [6]. The binding signal was 8.12 upbm affinity estimate (log intensity, higher = more binding, comparable within an allelic series) in assay [7]; 10.2 upbm affinity estimate (log intensity, higher = more binding, comparable within an allelic series) in assay [8]; 9.95 upbm affinity estimate (log intensity, higher = more binding, comparable within an allelic series) in assay [9]; 10.3 upbm affinity estimate (log intensity, higher = more binding, comparable within an allelic series) in [10]; 7.28 upbm affinity estimate (log intensity, higher = more binding, comparable within an allelic series) in assay [11]; 8.93 upbm affinity estimate (log intensity, higher = more binding, comparable within an allelic series) in [12].
Take CGTCCAGC: the binding signal in assay [1] is 8.04 upbm affinity estimate (log intensity, higher = more binding, comparable within an allelic series); in assay [2], 7.65 upbm affinity estimate (log intensity, higher = more binding, comparable within an allelic series); in assay [13], 8.59 upbm affinity estimate (log intensity, higher = more binding, comparable within an allelic series); in [3] it was 7.81 upbm affinity estimate (log intensity, higher = more binding, comparable within an allelic series); in assay [14], 9.63 upbm affinity estimate (log intensity, higher = more binding, comparable within an allelic series); in assay [15], 9.6 upbm affinity estimate (log intensity, higher = more binding, comparable within an allelic series). Also, the binding signal in assay [16] was 9.74 upbm affinity estimate (log intensity, higher = more binding, comparable within an allelic series); in assay [17], 8.41 upbm affinity estimate (log intensity, higher = more binding, comparable within an allelic series).
Turning to CTAATGGC, the binding signal in assay [1] was 12 upbm affinity estimate (log intensity, higher = more binding, comparable within an allelic series); in assay [2] it was 12.7 upbm affinity estimate (log intensity, higher = more binding, comparable within an allelic series); in [3], 11.8 upbm affinity estimate (log intensity, higher = more binding, comparable within an allelic series).
Regarding AAATCTAC, the binding signal in assay [1] was 9.32 upbm affinity estimate (log intensity, higher = more binding, comparable within an allelic series); in [2], 9.65 upbm affinity estimate (log intensity, higher = more binding, comparable within an allelic series).
Take CACTGGGG: the binding signal was 7.92 upbm affinity estimate (log intensity, higher = more binding, comparable within an allelic series) in [1]; 7.73 upbm affinity estimate (log intensity, higher = more binding, comparable within an allelic series) in assay [2]; 10 upbm affinity estimate (log intensity, higher = more binding, comparable within an allelic series) in assay [4]; 7.93 upbm affinity estimate (log intensity, higher = more binding, comparable within an allelic series) in [3]; 7.07 upbm affinity estimate (log intensity, higher = more binding, comparable within an allelic series) in [6]; 10.1 upbm affinity estimate (log intensity, higher = more binding, comparable within an allelic series) in [8]. Besides, the binding signal in assay [9] was 10 upbm affinity estimate (log intensity, higher = more binding, comparable within an allelic series); in assay [10] it was 10.4 upbm affinity estimate (log intensity, higher = more binding, comparable within an allelic series); in [11] it was 7.07 upbm affinity estimate (log intensity, higher = more binding, comparable within an allelic series).
For ACTATTTA, the binding signal in assay [1] is 10.1 upbm affinity estimate (log intensity, higher = more binding, comparable within an allelic series); in assay [2], 10.6 upbm affinity estimate (log intensity, higher = more binding, comparable within an allelic series); in assay [3] it was 10.1 upbm affinity estimate (log intensity, higher = more binding, comparable within an allelic series).
For GAAGCCGC, the binding signal in [1] is 8.12 upbm affinity estimate (log intensity, higher = more binding, comparable within an allelic series); in [2] it was 8.07 upbm affinity estimate (log intensity, higher = more binding, comparable within an allelic series); in [18], 8.19 upbm affinity estimate (log intensity, higher = more binding, comparable within an allelic series); in [19], 9.31 upbm affinity estimate (log intensity, higher = more binding, comparable within an allelic series); in assay [3] it was 8.31 upbm affinity estimate (log intensity, higher = more binding, comparable within an allelic series); in [20] it was 9.25 upbm affinity estimate (log intensity, higher = more binding, comparable within an allelic series). Moreover, the binding signal in [21] is 8.07 upbm affinity estimate (log intensity, higher = more binding, comparable within an allelic series); in assay [14], 9.54 upbm affinity estimate (log intensity, higher = more binding, comparable within an allelic series); in assay [22], 9.31 upbm affinity estimate (log intensity, higher = more binding, comparable within an allelic series); in [23] it was 9.32 upbm affinity estimate (log intensity, higher = more binding, comparable within an allelic series); in assay [15], 9.58 upbm affinity estimate (log intensity, higher = more binding, comparable within an allelic series); in assay [24], 9.18 upbm affinity estimate (log intensity, higher = more binding, comparable within an allelic series). Also, the binding signal is 9.63 upbm affinity estimate (log intensity, higher = more binding, comparable within an allelic series) in [16] and 9.34 upbm affinity estimate (log intensity, higher = more binding, comparable within an allelic series) in assay [25].
On to GCCAACCC, for which the binding signal in assay [1] is 8.11 upbm affinity estimate (log intensity, higher = more binding, comparable within an allelic series); in [2] it was 7.96 upbm affinity estimate (log intensity, higher = more binding, comparable within an allelic series); in [26] it was 9.36 upbm affinity estimate (log intensity, higher = more binding, comparable within an allelic series); in assay [3], 8.24 upbm affinity estimate (log intensity, higher = more binding, comparable within an allelic series); in assay [27], 9.21 upbm affinity estimate (log intensity, higher = more binding, comparable within an allelic series).
On to ATTATGTC, for which the binding signal in assay [1] is 10.5 upbm affinity estimate (log intensity, higher = more binding, comparable within an allelic series); in assay [2], 11 upbm affinity estimate (log intensity, higher = more binding, comparable within an allelic series); in assay [3] it was 10.4 upbm affinity estimate (log intensity, higher = more binding, comparable within an allelic series).
As to CAGGGCCC, the binding signal is 8.07 upbm affinity estimate (log intensity, higher = more binding, comparable within an allelic series) in [1]; 8.08 upbm affinity estimate (log intensity, higher = more binding, comparable within an allelic series) in assay [2]; 8.32 upbm affinity estimate (log intensity, higher = more binding, comparable within an allelic series) in [13]; 7.87 upbm affinity estimate (log intensity, higher = more binding, comparable within an allelic series) in assay [3]; 7.03 upbm affinity estimate (log intensity, higher = more binding, comparable within an allelic series) in assay [28]; 7.1 upbm affinity estimate (log intensity, higher = more binding, comparable within an allelic series) in [29]. The binding signal is 8.37 upbm affinity estimate (log intensity, higher = more binding, comparable within an allelic series) in assay [17] and 6.99 upbm affinity estimate (log intensity, higher = more binding, comparable within an allelic series) in [30].
For CTCGTGGC, the binding signal in [1] is 8.11 upbm affinity estimate (log intensity, higher = more binding, comparable within an allelic series); in assay [2], 8.09 upbm affinity estimate (log intensity, higher = more binding, comparable within an allelic series); in [3] it was 8.12 upbm affinity estimate (log intensity, higher = more binding, comparable within an allelic series).
For ACCTATTA, the binding signal in assay [1] is 11.4 upbm affinity estimate (log intensity, higher = more binding, comparable within an allelic series); in assay [2], 12 upbm affinity estimate (log intensity, higher = more binding, comparable within an allelic series); in assay [3], 11.1 upbm affinity estimate (log intensity, higher = more binding, comparable within an allelic series).
As to AATAACAC, the binding signal in assay [1] is 9.57 upbm affinity estimate (log intensity, higher = more binding, comparable within an allelic series); in assay [2] it was 9.93 upbm affinity estimate (log intensity, higher = more binding, comparable within an allelic series).
Regarding CGCATGCG, the binding signal in assay [1] was 8.34 upbm affinity estimate (log intensity, higher = more binding, comparable within an allelic series); in assay [2], 8.73 upbm affinity estimate (log intensity, higher = more binding, comparable within an allelic series); in assay [3], 8.4 upbm affinity estimate (log intensity, higher = more binding, comparable within an allelic series).
Regarding CGAGACCG, the binding signal in assay [1] was 8.25 upbm affinity estimate (log intensity, higher = more binding, comparable within an allelic series); in [2] it was 8.39 upbm affinity estimate (log intensity, higher = more binding, comparable within an allelic series); in assay [3], 8.28 upbm affinity estimate (log intensity, higher = more binding, comparable within an allelic series).
